Measurements as given in the supplement of paper PMC10849652.
The full data set covers some 7,900 targets. This sample favours those with a hit. About 0.6% of all pairs of compound and target were hits.

What was measured:
Test in all cases: log2 fold change, soluble protein after heating vs DMSO (PISA); higher = thermal stabilisation; K562 cells, 10 uM, 30 min; active = over 0.2 and 3.5 SD of the protein, either way, in both replicates (recomputed)
[1] = compound: COC1=CC=C(C=C1)CN2C=CC3=C2C=C(C=C3)C(=O)NO
How it was run: (§1)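 K562 cells (2×10^6 cells/mL) were treated with 10 μM compound for 30 min, and aliquots were heated for 3 min over 48°C-58°C. Pooled aliquots were extracted in PBS with 0.5% NP-40 at 4°C, and the supernatant after 21,000xg for 90 min was measured by TMTpro 16plex LC-MS/MS with channel sums equalised. Reported thermal stability, relative to control samples and from duplicates, is a log2 fold change.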

filanesib = compound: CON(C)C(=O)N1N=C(c2cc(F)ccc2F)S[C@@]1(CCCN)c1ccccc1 [filanesib]
How it was run: as §1

zotarolimus = compound: CO[C@H]1C[C@@H]2CC[C@@H](C)[C@@](O)(O2)C(=O)C(=O)N2CCCC[C@H]2C(=O)O[C@H]([C@H](C)C[C@@H]2CC[C@H](n3cnnn3)[C@H](OC)C2)CC(=O)[C@H](C)/C=C(\C)[C@@H](O)[C@@H](OC)C(=O)[C@H](C)C[C@H](C)/C=C/C=C/C=C/1C [zotarolimus]
How it was run: as §1

idasanutlin = compound: COc1cc(C(=O)O)ccc1NC(=O)[C@@H]1N[C@@H](CC(C)(C)C)[C@](C#N)(c2ccc(Cl)cc2F)[C@H]1c1cccc(Cl)c1F [idasanutlin]
How it was run: as §1

alisertib = compound: COc1cc(Nc2ncc3c(n2)-c2ccc(Cl)cc2C(c2c(F)cccc2OC)=NC3)ccc1C(=O)O [alisertib]
How it was run: as §1

[2] = compound: COc1cc2nc(-c3cc(F)ccc3O)nc(N[C@@H]3CNC[C@H]3C(C)(C)O)c2cc1OC
How it was run: as §1

gefitinib = compound: COc1cc2ncnc(Nc3ccc(F)c(Cl)c3)c2cc1OCCCN1CCOCC1 [gefitinib]
How it was run: as §1

[3] = compound: COc1cccc2cc(-c3nc([C@H]4CC[C@H](C(=O)O)CC4)n4ncnc(N)c34)[nH]c12
How it was run: as §1

lapatinib = compound: CS(=O)(=O)CCNCc1ccc(-c2ccc3ncnc(Nc4ccc(OCc5cccc(F)c5)c(Cl)c4)c3c2)o1 [lapatinib]
How it was run: as §1

pictilisib = compound: CS(=O)(=O)N1CCN(Cc2cc3nc(-c4cccc5[nH]ncc45)nc(N4CCOCC4)c3s2)CC1 [pictilisib]
How it was run: as §1

[4] = compound: CS(=O)(=O)c1ccc(-c2cnc(N)c(C(=O)Nc3ccccc3)n2)cc1
How it was run: as §1

crizotinib = compound: C[C@@H](Oc1cc(-c2cnn(C3CCNCC3)c2)cnc1N)c1c(Cl)ccc(F)c1Cl [crizotinib]
How it was run: as §1

[5] = compound: C[C@@H]1COCCN1C2=NC(=NC(=C2)C3(CC3)S(=O)(=O)C)C4=C5C=CNC5=CC=C4
How it was run: as §1

[6] = compound: C[C@H](C1=CC=C(C=C1)C(=O)NC2=C3C=CNC3=NC=C2)N
How it was run: as §1

duvelisib = compound: C[C@H](Nc1ncnc2nc[nH]c12)c1cc2cccc(Cl)c2c(=O)n1-c1ccccc1 [duvelisib]
How it was run: as §1

gandotinib = compound: Cc1cc(Nc2cc(CN3CCOCC3)c3nc(C)c(Cc4ccc(Cl)cc4F)n3n2)n[nH]1 [gandotinib]
How it was run: as §1

tozasertib = compound: Cc1cc(Nc2cc(N3CCN(C)CC3)nc(Sc3ccc(NC(=O)C4CC4)cc3)n2)n[nH]1 [tozasertib]
How it was run: as §1

[7] = compound: Cc1cc(SCc2sc(-c3ccc(C(F)(F)F)cc3)nc2C)ccc1OCC(=O)O
How it was run: as §1

doramapimod = compound: Cc1ccc(-n2nc(C(C)(C)C)cc2NC(=O)Nc2ccc(OCCN3CCOCC3)c3ccccc23)cc1 [doramapimod]
How it was run: as §1

ispinesib = compound: Cc1ccc(C(=O)N(CCCN)[C@@H](c2nc3cc(Cl)ccc3c(=O)n2Cc2ccccc2)C(C)C)cc1 [ispinesib]
How it was run: as §1

Measured: log2 fold change

COX15 (UniProt Q7KZN9)
Chain of UniProt Q7KZN9 (Q7KZN9 whole entry, looked up): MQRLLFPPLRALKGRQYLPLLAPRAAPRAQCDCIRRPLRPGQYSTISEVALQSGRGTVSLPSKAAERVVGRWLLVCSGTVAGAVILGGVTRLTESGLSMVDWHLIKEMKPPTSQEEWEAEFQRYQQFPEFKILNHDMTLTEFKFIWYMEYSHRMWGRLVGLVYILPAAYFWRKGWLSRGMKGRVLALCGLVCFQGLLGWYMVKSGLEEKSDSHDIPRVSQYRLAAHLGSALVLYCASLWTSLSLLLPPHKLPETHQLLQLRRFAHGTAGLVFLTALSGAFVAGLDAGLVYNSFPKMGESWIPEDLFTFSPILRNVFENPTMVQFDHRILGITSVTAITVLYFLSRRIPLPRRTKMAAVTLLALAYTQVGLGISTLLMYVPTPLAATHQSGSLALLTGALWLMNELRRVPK
inactive: [1] 0.04 | filanesib -0.046 | zotarolimus 0.005 | idasanutlin -0.055 | alisertib -0.054 | [2] -0.012 | gefitinib -0.001 | [3] 0.052 | lapatinib 0.001 | pictilisib 0.071 | [4] -0.008 | crizotinib -0.015 | [5] 0.041 | [6] 0.006 | duvelisib 0.035 | gandotinib -0.07 | tozasertib -0.029 | [7] -0.033 | doramapimod -0.023 | ispinesib -0.016

CDC37L1 (UniProt Q7L3B6)
Chain of UniProt Q7L3B6 (Q7L3B6 whole entry, looked up): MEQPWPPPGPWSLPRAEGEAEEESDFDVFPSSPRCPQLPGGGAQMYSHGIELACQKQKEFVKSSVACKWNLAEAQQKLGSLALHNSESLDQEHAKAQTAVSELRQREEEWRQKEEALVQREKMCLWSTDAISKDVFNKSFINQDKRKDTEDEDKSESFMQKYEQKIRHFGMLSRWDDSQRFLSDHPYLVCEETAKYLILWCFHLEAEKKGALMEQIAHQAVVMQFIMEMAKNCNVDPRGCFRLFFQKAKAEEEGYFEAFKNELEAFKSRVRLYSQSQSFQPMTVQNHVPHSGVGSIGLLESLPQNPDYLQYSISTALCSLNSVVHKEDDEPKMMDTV
inactive: [1] -0.027 | filanesib 0.047 | zotarolimus -0.057 | idasanutlin -0.031 | alisertib -0.009 | [2] -0.106 | gefitinib 0.029 | [3] -0.037 | lapatinib 0.034 | pictilisib -0.051 | [4] 0.007 | crizotinib 0.036 | [5] 0.148 | [6] -0.013 | duvelisib -0.039 | gandotinib -0.091 | tozasertib -0.093 | [7] 0.117 | doramapimod -0.036 | ispinesib 0.005

CNOT7 (UniProt Q9UIV1)
Chain of UniProt Q9UIV1 (Q9UIV1 whole entry, looked up): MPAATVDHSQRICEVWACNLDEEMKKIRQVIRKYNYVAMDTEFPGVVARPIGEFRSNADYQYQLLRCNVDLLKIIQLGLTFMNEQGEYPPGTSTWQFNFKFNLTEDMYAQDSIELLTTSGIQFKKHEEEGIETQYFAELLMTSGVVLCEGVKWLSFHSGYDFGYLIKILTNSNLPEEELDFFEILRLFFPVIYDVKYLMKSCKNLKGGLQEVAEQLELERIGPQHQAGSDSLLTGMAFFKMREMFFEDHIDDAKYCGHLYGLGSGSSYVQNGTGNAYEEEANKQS
inactive: [1] -0.032 | filanesib 0.012 | zotarolimus 0.018 | idasanutlin -0.008 | alisertib -0.011 | [2] 0.233 | gefitinib 0.134 | [3] -0.067 | lapatinib -0.036 | pictilisib 0.001 | [4] -0.052 | crizotinib -0.097 | [5] 0.043 | [6] 0.219 | duvelisib 0.069 | gandotinib -0.003 | tozasertib -0.007 | [7] 0.022 | doramapimod 0.07 | ispinesib -0.072

CETN2 (UniProt P41208)
Chain of UniProt P41208 (P41208 whole entry, looked up): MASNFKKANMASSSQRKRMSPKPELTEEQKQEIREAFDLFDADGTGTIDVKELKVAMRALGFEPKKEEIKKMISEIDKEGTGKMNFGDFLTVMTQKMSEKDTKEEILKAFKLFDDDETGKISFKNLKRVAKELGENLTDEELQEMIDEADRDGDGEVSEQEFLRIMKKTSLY
inactive: [1] -0.114 | filanesib 0.225 | zotarolimus -0.067 | idasanutlin 0.042 | alisertib -0.112 | [2] 0.141 | gefitinib 0.019 | [3] 0.028 | lapatinib -0.207 | pictilisib 0.028 | [4] 0.011 | crizotinib 0.103 | [5] 0.066 | [6] 0.003 | duvelisib -0.003 | gandotinib 0.041 | tozasertib -0.01 | [7] -0.135 | doramapimod 0.017 | ispinesib 0.084

CASTOR2 (UniProt A6NHX0)
Chain of UniProt A6NHX0 (A6NHX0 whole entry, looked up): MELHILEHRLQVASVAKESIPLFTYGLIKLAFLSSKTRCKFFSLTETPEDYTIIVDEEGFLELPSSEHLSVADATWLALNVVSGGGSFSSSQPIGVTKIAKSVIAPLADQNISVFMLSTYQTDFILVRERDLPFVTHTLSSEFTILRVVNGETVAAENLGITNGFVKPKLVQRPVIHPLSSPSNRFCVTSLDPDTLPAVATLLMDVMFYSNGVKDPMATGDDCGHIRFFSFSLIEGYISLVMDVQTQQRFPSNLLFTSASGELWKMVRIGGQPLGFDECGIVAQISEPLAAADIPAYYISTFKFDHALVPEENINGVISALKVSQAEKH
inactive: [1] 0.04 | filanesib -0.042 | zotarolimus -0.038 | idasanutlin 0.027 | alisertib -0.08 | [2] 0.194 | gefitinib -0.053 | [3] 0.063 | lapatinib -0.108 | pictilisib -0.042 | [4] -0.053 | crizotinib 0.045 | [5] 0.088 | [6] -0.022 | duvelisib 0.075 | gandotinib -0.018 | tozasertib -0.113 | [7] 0.008 | doramapimod 0.037 | ispinesib 0.018

C19orf53 (UniProt Q9UNZ5)
inactive: [1] -0.225 | filanesib 0.375 | zotarolimus 0.042 | idasanutlin 0.209 | alisertib -0.086 | [2] -0.067 | gefitinib -0.045 | [3] -0.167 | lapatinib 0.184 | pictilisib -0.073 | [4] -0.125 | crizotinib 0.092 | [5] -0.553 | [6] 0.404 | duvelisib -0.15 | gandotinib 0.316 | tozasertib 0.022 | [7] 0.03 | doramapimod 0.174 | ispinesib -0.13

CDK12 (UniProt Q9NYV4)
Chain of UniProt Q9NYV4 (Q9NYV4 whole entry, looked up): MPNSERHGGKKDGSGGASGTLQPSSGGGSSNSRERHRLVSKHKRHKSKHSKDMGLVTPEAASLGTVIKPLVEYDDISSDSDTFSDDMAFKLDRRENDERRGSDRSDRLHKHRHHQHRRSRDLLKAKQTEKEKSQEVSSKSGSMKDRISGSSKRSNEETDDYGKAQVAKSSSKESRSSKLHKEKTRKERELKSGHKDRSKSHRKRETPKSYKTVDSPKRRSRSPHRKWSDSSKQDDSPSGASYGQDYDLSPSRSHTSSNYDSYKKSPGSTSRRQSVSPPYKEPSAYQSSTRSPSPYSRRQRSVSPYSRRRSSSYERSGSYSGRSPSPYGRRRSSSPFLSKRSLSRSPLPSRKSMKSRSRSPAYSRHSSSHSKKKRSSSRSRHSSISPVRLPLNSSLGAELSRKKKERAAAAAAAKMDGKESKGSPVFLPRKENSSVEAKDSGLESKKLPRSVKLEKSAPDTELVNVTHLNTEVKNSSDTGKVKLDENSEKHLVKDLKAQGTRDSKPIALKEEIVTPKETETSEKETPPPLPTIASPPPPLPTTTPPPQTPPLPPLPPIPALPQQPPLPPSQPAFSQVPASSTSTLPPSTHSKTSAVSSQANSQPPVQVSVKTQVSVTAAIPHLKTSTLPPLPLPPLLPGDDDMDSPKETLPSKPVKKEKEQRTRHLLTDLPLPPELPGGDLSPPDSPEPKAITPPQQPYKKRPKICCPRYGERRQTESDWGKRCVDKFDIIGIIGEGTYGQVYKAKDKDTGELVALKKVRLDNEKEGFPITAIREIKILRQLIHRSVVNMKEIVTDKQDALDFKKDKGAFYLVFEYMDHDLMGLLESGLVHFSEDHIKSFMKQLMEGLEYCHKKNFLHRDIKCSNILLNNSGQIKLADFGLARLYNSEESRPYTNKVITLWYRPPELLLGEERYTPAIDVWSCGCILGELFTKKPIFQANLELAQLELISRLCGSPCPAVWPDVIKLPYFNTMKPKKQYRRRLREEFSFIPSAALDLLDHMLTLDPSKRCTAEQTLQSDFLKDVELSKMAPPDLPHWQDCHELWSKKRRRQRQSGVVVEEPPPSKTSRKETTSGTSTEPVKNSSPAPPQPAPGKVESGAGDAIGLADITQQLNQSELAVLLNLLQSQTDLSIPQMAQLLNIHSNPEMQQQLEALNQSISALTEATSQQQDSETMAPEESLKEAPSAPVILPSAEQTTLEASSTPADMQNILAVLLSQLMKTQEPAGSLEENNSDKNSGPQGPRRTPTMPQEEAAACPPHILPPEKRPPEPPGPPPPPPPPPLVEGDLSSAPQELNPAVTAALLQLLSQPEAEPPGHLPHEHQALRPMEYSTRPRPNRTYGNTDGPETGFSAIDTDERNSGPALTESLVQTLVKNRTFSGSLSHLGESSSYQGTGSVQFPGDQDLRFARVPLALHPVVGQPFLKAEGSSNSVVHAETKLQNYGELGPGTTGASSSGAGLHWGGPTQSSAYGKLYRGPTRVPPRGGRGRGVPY
active: gandotinib -1.11
inactive: [1] -0.019 | filanesib 0.463 | zotarolimus -0.072 | idasanutlin 0.303 | alisertib 0.062 | [2] -0.226 | gefitinib 0.005 | [3] -0.03 | lapatinib 0.134 | pictilisib -0.018 | [4] -0.056 | crizotinib -0.054 | [5] -0.362 | [6] 0.376 | duvelisib -0.161 | tozasertib -0.125 | [7] 0.051 | doramapimod 0.299 | ispinesib 0

CALCOCO2 isoform 4 (UniProt Q13137)
Chain of UniProt Q13137 (Q13137 whole entry, looked up): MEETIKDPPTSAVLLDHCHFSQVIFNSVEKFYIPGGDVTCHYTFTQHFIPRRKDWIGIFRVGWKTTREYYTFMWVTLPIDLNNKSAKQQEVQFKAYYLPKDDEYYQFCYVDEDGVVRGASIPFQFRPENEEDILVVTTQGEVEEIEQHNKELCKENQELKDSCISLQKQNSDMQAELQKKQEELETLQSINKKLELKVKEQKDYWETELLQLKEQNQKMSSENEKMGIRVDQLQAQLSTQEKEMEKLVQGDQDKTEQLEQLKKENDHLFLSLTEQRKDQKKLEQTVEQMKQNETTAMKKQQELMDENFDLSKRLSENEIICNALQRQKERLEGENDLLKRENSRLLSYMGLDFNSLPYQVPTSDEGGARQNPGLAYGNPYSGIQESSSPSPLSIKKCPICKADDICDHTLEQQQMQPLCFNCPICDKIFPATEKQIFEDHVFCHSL
inactive: [1] -0.041 | filanesib -0.166 | zotarolimus -0.044 | idasanutlin 0.014 | alisertib 0 | [2] 0.018 | gefitinib -0.07 | [3] -0.08 | lapatinib 0 | pictilisib 0.031 | [4] 0.026 | [5] -0.106 | [6] 0.024 | duvelisib 0.042 | gandotinib 0.071 | tozasertib 0.115 | [7] -0.037 | doramapimod -0.002 | ispinesib -0.262
active: crizotinib -0.355
